# Results published in PubChem BioAssay (NCI).
# The panel holds about 83,000 compounds, 20% with a hit somewhere; the sample as a whole holds those more often.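 Note: values are percent growth. 100 is the growth of untreated cells, values between 100 and 0 indicate rising inhibition; between -100 and 0 indicates cell death.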 A number with no mark means an inactive call. The source made the active and inactive calls. How the source made its calls: active means growth percent below 10; inactive means the rest.
# Assays:
# Assay in all cases: NCI-60 one-dose screen, 48 h (100 = growth as untreated, 0 = no growth, -100 = all killed)
# Conditions in all cases: 10 µM unless noted
# HT29 colon = system: HT29 colon
# SNB-75 CNS = system: SNB-75 CNS
# SNB-19 CNS = system: SNB-19 CNS
# U251 CNS = system: U251 CNS
# PC-3 prostate = system: PC-3 prostate
# SK-MEL-5 melanoma = system: SK-MEL-5 melanoma
# UACC-62 melanoma = system: UACC-62 melanoma
# LOX IMVI melanoma = system: LOX IMVI melanoma
# SK-MEL-28 melanoma = system: SK-MEL-28 melanoma
SMILES,growth (HT29 colon),growth (SNB-75 CNS),growth (SNB-19 CNS) [%],growth (U251 CNS),growth (PC-3 prostate),growth (SK-MEL-5 melanoma),growth (UACC-62 melanoma),growth (LOX IMVI melanoma),growth (SK-MEL-28 melanoma)
Clc1cccc(Cl)c1Cn1c(-c2cncs2)nc2ccccc21,91.5%,83.1%,97.8,93.7%,62.2%,58.9%,61.2%,85%,105%
Cc1nc(Nc2cccnc2)sc1C(=O)/C=C/c1ccc(F)cc1,8.45% (active),2.4% (active),18.9,12.9%,27.6%,67.6%,46.3%,8.41% (active),87.6%
CN1CCN(c2ccc3cc(-c4nc5ccccc5[nH]4)c(=O)oc3c2)CC1,108%,91.8%,118,99.3%,83.2%,74.6%,81.6%,87.2%,94.9%
COc1ccc2c(c1)C(C)Cc1c(N(C)C)ncnc1N2C (configuration not stated),11.6%,14.3%,40.5,28%,26.4%,19.4%,27.6%,42.4%,59.3%
CN(C)c1ccc(C2CC(c3ccccc3)=NN2/C=C2\SC(=O)NC2=O)cc1 (configuration not stated),108%,83.6%,87.6,103%,91.3%,78.8%,90.7%,74.3%,91.1%
CC(=O)Oc1cccc(OC(C)=O)c1OC(C)=O,110%,88.4%,105,95.6%,89.6%,93.8%,96.8%,95.2%,104%
COc1cc(Cn2c(SCC(=O)Nc3cc(OC)c(OC)c(OC)c3)nc3ccccc3c2=O)cc(OC)c1OC,99.5%,-13.7% (active),74.8,52.6%,87.7%,90.4%,84.4%,92.1%,100%
O=C(/C=C/CN1CCOCC1)Nc1cc2c(Nc3ccc(F)c(Cl)c3F)ncnc2cc1OCCOC(F)F,,21.5%,70,81.2%,46.1%,50.4%,65.7%,15.3%,77.5%
NCCSC(c1ccccc1)(c1ccccc1)c1ccccc1,0.695% (active),12.5%,53.3,14.1%,19.4%,11.9%,29.5%,25.9%,43%
COc1cc(C2C=C(C)N=C3SC=C(C)N32)cc(OC)c1OC (configuration not stated),-37.2% (active),,33.5,,-17.6% (active),-97.5% (active),-61.3% (active),-82.4% (active),-75.5% (active)
COc1ncc(-c2ccc3ncnc(Nc4cccc(Cl)c4)c3c2)cc1NS(=O)(=O)CCN1CCOCC1,10.1%,-19.2% (active),21.2,28.3%,12.4%,-19.6% (active),-21.4% (active),1.29% (active),-4.89% (active)
C=C1C(=O)O[C@H]2[C@H]1CC/C(COC(=O)NCCc1cccc(OC)c1)=C\CC[C@@]1(C)O[C@@H]21,1.86% (active),76.1%,56.9,66%,50.5%,87.6%,22.8%,3% (active),46.7%
NS(=O)(=O)c1ccc(NCC(=O)Nc2ccc(-c3nc4ccccc4s3)cc2)cc1,,69.5%,74.3,71.3%,64.7%,71.3%,,13.1%,
COc1ccc(OC)c(C(=O)c2oc3ccc(Br)cc3c2N)c1,7.35% (active),-29.4% (active),38.3,9.85% (active),-1.02% (active),31.7%,10.9%,32.9%,37.9%
Cn1c(-c2nonc2NC(=O)c2ccc(F)cc2)nc2ccccc21,101%,100%,110,108%,101%,97.2%,108%,97.8%,110%
COc1cc(CCn2nnc3c(NCCCCO)ncnc32)cc(OC)c1,112%,84.4%,106,99.5%,88.3%,99.1%,104%,102%,109%
C=C1C(=O)O[C@H]2[C@H]1CC/C(COC(=O)NCc1cc(OC)cc(OC)c1)=C\CC[C@@]1(C)O[C@@H]21,-40.2% (active),59.3%,42.3,40.7%,30.2%,84.9%,,-31% (active),-20.2% (active)
Cc1cc(C)c(NC(=O)c2sc3nc4c(cc3c2N)CN(Cc2ccccc2)CC4)c(C)c1,7.19% (active),7.64% (active),42.9,32.9%,22%,26.1%,24.5%,38.7%,57.1%
COc1cc(OC)c(C(=O)/C=C/c2ccc(C(F)(F)F)cc2)c(OC)c1,26.9%,30%,57.5,46.2%,54.5%,62.2%,48.2%,32.4%,67.4%
O=C1CCC(=O)N1Cc1ccccc1,101%,,110,101%,100%,102%,104%,90.5%,101%
